Assay results: PubChem BioAssay AID1053173 (Broad Institute, 2014)
In all, about 1,500 compounds went through this assay and about 390 (26%) were called active. Not all results are given here. Potency and affinity values are given separately. Values without a mark were called inactive. No rule for the calls is given here.

The molecules below were run against Histone-lysine N-methyltransferase NSD2 (Homo sapiens) (UniProt O96028) (assay: blockers of NSD2 H4 peptide methylation – biochemical, AlphaScreen, cherry-picked samples, dose response (AID 1053173;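 also: 0% = neutral control wells and -100% = positive control wells on each plate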)). Conditions: 120 min; series mostly up to 10 µM; activity change, negative = inhibition: at the top concentration.
Sequence of Histone-lysine N-methyltransferase NSD2 (Homo sapiens) (O96028 whole entry, looked up): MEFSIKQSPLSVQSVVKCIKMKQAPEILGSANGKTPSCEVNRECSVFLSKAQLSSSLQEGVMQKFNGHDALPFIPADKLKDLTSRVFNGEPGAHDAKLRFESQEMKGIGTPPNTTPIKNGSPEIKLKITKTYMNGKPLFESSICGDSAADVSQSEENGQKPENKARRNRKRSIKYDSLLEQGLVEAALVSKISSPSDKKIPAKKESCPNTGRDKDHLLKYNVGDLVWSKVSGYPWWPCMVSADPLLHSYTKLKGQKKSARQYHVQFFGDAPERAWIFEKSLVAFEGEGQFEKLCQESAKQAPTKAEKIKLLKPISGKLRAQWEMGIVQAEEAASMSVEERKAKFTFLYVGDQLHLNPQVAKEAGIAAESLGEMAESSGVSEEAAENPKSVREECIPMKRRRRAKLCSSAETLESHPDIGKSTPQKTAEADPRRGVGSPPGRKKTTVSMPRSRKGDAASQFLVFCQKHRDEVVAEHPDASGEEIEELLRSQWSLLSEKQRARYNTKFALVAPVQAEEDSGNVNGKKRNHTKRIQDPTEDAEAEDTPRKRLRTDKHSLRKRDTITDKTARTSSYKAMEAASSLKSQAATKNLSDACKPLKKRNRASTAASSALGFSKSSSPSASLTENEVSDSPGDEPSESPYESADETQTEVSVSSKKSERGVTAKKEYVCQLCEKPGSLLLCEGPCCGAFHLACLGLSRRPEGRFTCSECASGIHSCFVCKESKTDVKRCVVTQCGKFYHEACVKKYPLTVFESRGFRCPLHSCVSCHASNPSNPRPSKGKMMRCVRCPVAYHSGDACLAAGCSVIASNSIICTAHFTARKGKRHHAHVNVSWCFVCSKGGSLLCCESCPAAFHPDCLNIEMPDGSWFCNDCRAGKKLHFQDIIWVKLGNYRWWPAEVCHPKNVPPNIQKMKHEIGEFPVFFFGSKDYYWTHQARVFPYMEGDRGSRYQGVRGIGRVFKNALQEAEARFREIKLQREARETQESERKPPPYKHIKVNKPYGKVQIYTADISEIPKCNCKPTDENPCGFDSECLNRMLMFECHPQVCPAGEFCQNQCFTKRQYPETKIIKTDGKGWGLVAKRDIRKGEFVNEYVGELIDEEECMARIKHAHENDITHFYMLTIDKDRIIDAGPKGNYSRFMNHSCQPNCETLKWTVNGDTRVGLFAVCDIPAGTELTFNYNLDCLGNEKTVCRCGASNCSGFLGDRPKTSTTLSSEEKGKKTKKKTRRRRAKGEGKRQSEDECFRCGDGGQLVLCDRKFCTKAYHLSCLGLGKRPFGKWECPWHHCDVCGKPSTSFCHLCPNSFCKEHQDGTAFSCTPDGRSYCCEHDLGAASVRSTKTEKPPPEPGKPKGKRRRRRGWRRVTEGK

| SMILES | activity change, negative = inhibition |
| --- | --- |
| Cc1cc2nn(-c3cccc4ccccc34)nc2cc1NC(=O)c1cccs1 | -2.36% |
| COc1ccc(-c2nn(-c3ccccc3)cc2C(=O)Nc2ccc(C(=O)O)cc2)cc1 | -3.2% |
| CC(=NO)c1cc(Br)c2cccc3c2c1CC3 | -2.86% |
| Cc1ccc(/C=C2/SC(=O)NC2=S)o1 | -13.5% |
| CC1(C)C2CCC1(C)C(OC(=O)CSc1nc(N)cc(=O)[nH]1)C2 (centres undefined) | 0.121% |
| Cc1c(C(=O)c2no[n+]([O-])c2C(=O)c2cnn(C)c2C)cnn1C | -0.643% |
| CCOc1ccc(NC(=O)CN(c2cccc(C(F)(F)F)c2)S(C)(=O)=O)cc1 | 3.66% |
| COc1ccc(N/C=C2\CCc3ccccc3C2=O)cc1 | -8.24% |
| COc1ccc(NC2=CC(c3cccc(OC)c3)N(c3ccc(OC)cc3)C2=O)cc1 (centres undefined) | -3.22% |
| COc1ccc(Nc2oc(COc3ccccc3OC)nc2C#N)cc1 | 0.344% |
| c1coc(CNCCCN2CCOCC2)c1 | -2.81% |
| O=C(CN1CCC(C(=O)c2ccc3c(c2)OCCO3)CC1)NCc1ccccc1 | -0.843% |
| COc1cccc(CN(C)C(=O)c2cc(COc3c(F)cccc3F)on2)c1 | 1.74% |
| Cc1ccccc1Nc1nc(N)nc(CSc2nnc3sc4ccccc4n23)n1 | 5.36% |
| COc1cc2sc(C)nc2c2ccccc12 | -0.927% |
| Cc1ccc(Cn2c(SCC(=O)N3CC(=O)Nc4ccccc43)nc3ccccc3c2=O)cc1 | -2.5% |
| CCN1CCN(c2ncnc3scc(-c4ccc(OC)cc4)c23)CC1 | -10.3% |
| O=C(O)C1CC(c2ccccc2F)=NO1 (centres undefined) | -4.43% |
| Cc1cc(C)cc(-n2c(C)nc3cc(C(=O)O)ccc32)c1 | 1.21% |
| O=C(CSc1ccc(Cl)cc1)Nc1cc(-c2nc3ncccc3o2)ccc1Cl | -0.517% |
| COCCCNC1=C(Cl)C(=O)c2ccccc2C1=O | -10.6% |
| CC(C)(C)CN1CCNC(=O)C1CC(=O)N1CCC(C(=O)N2CCOCC2)CC1 (centres undefined) | 1.16% |
| CCOc1ccccc1/C=N/NC(=O)c1nnn(-c2nonc2N)c1CN1CCC(C)CC1 | -3.55% |
| CNc1ccc(Br)cc(C(=O)/C=C/c2cccc(OC)c2OC)c1=O | -8.99% |
| COc1cc(/C=C/c2cccc[n+]2C)ccc1OCC(=O)Nc1ccccc1C | -0.922% |
| CC(C)(C)c1cc(C(=O)N/N=C/c2ccncc2)n[nH]1 | -2.87% |
| CC(=O)c1ccc(NC(=S)Nc2cccc3cnccc23)cc1 | -1.63% |

| SMILES | activity change, negative = inhibition |
| --- | --- |
| COC(=O)c1c(NC(=O)C(C)C)sc(C(=O)N2CCOCC2)c1C | -0.343% |
| COc1ccc(NC(=S)Nc2cccc3cnccc23)cc1 | -4.99% |
| Cc1ccccc1NC(=S)Nc1cccc2cnccc12 | -2.75% |
| CN(C)CCC(=O)N1C/C(=C/c2ccccc2)C(=O)/C(=C\c2ccccc2)C1 | -5.71% |
| Cn1ncc(Cl)c1C(=O)Nc1cc(C(F)(F)F)ccc1F | -1.47% |
| COc1ccc(/C=C2/C(=O)N(c3c(F)c(F)c(F)c(F)c3F)N=C2C)cc1 | 0.848% |
| O=C(COc1ccc(S(=O)(=O)N2CCCC2)cc1)Nc1ccc(F)cc1 | 1.47% |
| O=C(O)CC(C(=O)O)N1C(=O)/C(=C/c2ccc(-c3nc4ccccc4s3)o2)SC1=S (centres undefined) | -6.38% |
| O=C(O)COc1ccc(/C=C/C(=O)c2ccc3ccccc3c2)cc1 | -9.29% |
| O=C(CNC(=O)c1ccccc1)Oc1ccc([N+](=O)[O-])cc1 | -4.16% |
| C=CCC1CCCCC1=C(C#N)c1ccccc1 (centres undefined) | -3.42% |
| NC1=NC(=Nc2ccc(Br)cc2)c2ccccc21 | -5.36% |
| CC(=O)Nc1ccc(S(=O)(=O)/N=C2/NC(=O)/C(=C\c3ccco3)S2)cc1 | -9.65% |
| Cc1[nH][nH]c(=O)c1C(c1c(C)[nH][nH]c1=O)c1cn(C)c2ccccc12 | -2.97% |
| Cc1[nH][nH]c(=O)c1C(c1ccc(-c2ccc(Cl)c(C(=O)O)c2)o1)c1c(C)[nH][nH]c1=O | -7.88% |
| COc1ccc2c(c1)Cc1sc(NC(=O)c3cccnc3)nc1-2 | 4.51% |
| Cc1ccc(N2CN=c3s/c(=C\c4ccccn4)c(=O)n3C2)cc1 | -0.608% |
| Cc1c(-c2cccc(Cl)c2)nc2ccccc2c1C(=O)OC/C(O)=C(\C#N)c1nc2ccccc2[nH]1 | -3.82% |
| COc1ccc(C=C(c2nc3ccccc3s2)c2nc3ccccc3s2)cc1O | -9.17% |
| O=C(NC1CCCc2ccccc21)c1ccccc1OC(F)F (centres undefined) | 0.349% |
| O=C1Nc2ccc(S(=O)(=O)NCc3ccco3)c3cccc1c23 | 0.667% |
| COc1ccc(NC2CCCN(C(=O)c3ccccc3N3CCOCC3)C2)cc1OC (centres undefined) | -0.733% |
| Cn1c(NNC(=O)c2c(F)cccc2F)cc(=O)n(C)c1=O | 6% |
| Nc1nonc1-c1nc2ccccc2n1CC(=O)N/N=C/c1ccc(-c2ccccc2C(=O)O)o1 | -10.2% |
| Cc1[nH][nH]c(=O)c1C(c1ccc(-c2ccccc2C(=O)O)o1)c1c(C)[nH][nH]c1=O | -9.78% |
| O=C(CSc1n[nH]c(-c2ccncc2)n1)Nc1ccc(Cl)c(Cl)c1 | -5.23% |
| Cc1ccc(-c2ccc(/C=N/NC(=O)CN3CCOCC3)o2)cc1[N+](=O)[O-] | -0.384% |
